Laboratory results published in PubChem BioAssay (NCI).
The panel holds about 83,000 compounds, 20% with a hit somewhere; the sample as a whole holds those more often.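 The test compound was applied at a single concentration to cells in 96-well plates for 48 hours, and percent growth was recorded.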 Values without a mark were called inactive. Active and inactive are the calls of the source. How the source made its calls: active means growth percent below 10; inactive means the rest.

Tested on: HL-60(TB) leukemia
Assay: NCI-60 one-dose screen, 48 h (100 = growth as untreated, 0 = no growth, -100 = all killed)
Conditions: 10 µM unless noted

SMILES	growth
N#CCCN(CCCN1CCOCC1)CN1C(=O)c2ccccc2C1=O	83.2%
COc1ccccc1/C=C1\Oc2cc(OCCN3CCCC3)ccc2C1=O	97.1%
CCOC(=O)c1cc(C(=O)c2cc(OC)c(OC)c(OC)c2)n2ccccc12	-24.6% (active)
O=C(O)/C=C\C(=O)Nc1ccc2c(c1)Cc1cc(F)ccc1-2	100%
C=C(c1ccc(C(=O)O)cn1)c1cc2c(cc1C)C(C)(C)CCC2(C)C	84.9%
Cc1cc(=O)cc(C)n1-c1ccccc1	103%
CCN(CC)C(=O)CC1=C(C)/C(=C/c2[nH]c(-c3ccc[nH]3)cc2OC)N=C1C	0.518% (active)
COc1cc(/C=C2\C(=O)Nc3ccc(N(C)C)cc32)cc(OC)c1OC	27.5%
O=C(CSc1nnc(-c2cccnc2SCc2ccccc2)o1)Nc1nc(Cl)cc(Cl)n1	98.3%
Fc1ccccc1Nc1n[nH]c(=S)s1	112%
Cc1cccc2c3c(sc12)C(c1ccc(Cl)cc1)C(C#N)=C(N)O3 (stereo not drawn)	-21% (active)
CCOC(=O)c1cc(C(=O)c2cc(OC)c(OC)c(OC)c2)n2c1ccc1ccccc12	-12.9% (active)
Cc1ccc(S(=O)(=O)OC[C@@]2(C)CC[C@]3(C)CC[C@]4(C)C(=CC[C@@H]5[C@@]6(C)CCCNC(C)(C)[C@@H]6CC[C@]54C)[C@@H]3C2)cc1	-63% (active)
CCOC(=O)C1C(=O)C=C(c2ccccc2)CC1c1sc(N(C)Cc2ccccc2)nc1Cl (stereo not drawn)	78.4%
O=[N+]([O-])c1ccc(SSc2ccc([N+](=O)[O-])cc2Cl)c(Cl)c1	92.5%
O=C(Nc1cc(-c2cccnc2)nc(NCCCN2CCOCC2)n1)c1cc(Br)cc(C(F)(F)F)c1	48.5%
COc1ccc(-c2nc(-c3cn(C)c4ncccc34)cs2)cc1	13% [100 µM]
c1ccc(Cc2ccccc2)cc1	112%
O=C1CN2CCC1C/C2=C\c1ccnc2c(Cl)cccc12 (stereo not drawn)	91.8%
CC1=NNC(=O)C1CCC(=O)N/N=C(\C)c1ccc2ccccc2c1 (stereo not drawn)	86.4%
COc1ccc(Cl)cc1C(=O)Nc1nc2ccc(Cl)cc2s1	103%
COc1cccc(CCN2C(=O)CCC3=C2CCC3=O)c1	99.9%
CCCCCCc1nc2nc(Cl)c(Cl)nc2[nH]1	39.6%
O=C(Nc1ccc(Oc2cccc(Cl)c2)c(Cl)c1)c1cccnn1	89.5%
Cc1ccc(-c2nc(N3CCCNCC3)c3oc(-c4ccc(C)cc4)nc3n2)cc1	-69.3% (active)
COCCCOc1cc(C[C@@H](C[C@H](N)[C@@H](O)C[C@H](C(=O)NCC(C)(C)C(N)=O)C(C)C)C(C)C)ccc1OC	111%
c1ccc(CN=C(NCc2ccccc2)NCc2ccccc2)cc1	49.9%
CCCCCCCCCCOC(c1ccccc1)c1ccccc1	81.4%
